From PubChem BioAssay (NCI)
Compounds without any hit were thinned out: in the full panel of roughly 83,000, 20% have a hit.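 Cells were grown in 96-well plates and exposed to the test compound at a single concentration for 48 hours; results are reported as percent growth, with values below 10 considered active.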 Values without a mark were called inactive.

Tested on: MDA-MB-468 breast
Test: NCI-60 one-dose screen, 48 h (100 = growth as untreated, 0 = no growth, -100 = all killed)
Conditions: 10 µM unless noted

SMILES	growth [%]
CCOC(=O)CSc1nc(-c2cc(OC)ccc2OC)cc(-c2ccc(OC)cc2)c1C#N	92.7
CC1OC(O[C@H]2/C=C/C=C/C=C/C=C/C=C/C=C/C=C/[C@H](C)[C@@H](O)[C@@H](C)[C@H](C)OC(=O)CC(O)CC(O)CCC(O)C(O)CC(O)C[C@]3(O)C[C@H](O)C(C(=O)O)C(C2)O3)C(O)[C@H](N)C1O (stereo partly drawn)	83.3
COc1cc(/C(C)=C(\c2ccc(Cl)cc2)c2ccc(OCCN(C)C)cc2)ccc1F	45.6
